# Compound activity: PubChem BioAssay, National Center for Advancing Translational Sciences (NCATS)
# Hits are enriched below; roughly 11% of the tested compounds scored in any of these assays.
# PNC assembly inh – High Content Assay for Compounds that inhibit the Assembly of the Perinucleolar Compartment | AID 2417, 2010 | activity change (PNC), negative = inhibition, % at 10 µM | 3.1% of 140,000 active | PC3M PTB-GFP, PNC prevalence imaging, 16 h; hits give low values;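 active means readout at or below -70, meaning at least 70% loss of cells showing the perinucleolar compartment, a nuclear body marking cancer cells; inconclusive means readout between -30 and a set limit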;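 further: plate controls were DMSO wells for no effect and camptothecin positive control wells for full effect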
#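 PC3M cells stably expressing PTB-GFP, 750–1000 cells/well, treated 16 h at 37 °C with compound (23 nl of library stock), in duplicate. After paraformaldehyde fixation and Hoechst stain, imaged at 20x; PNC prevalence scored by image analysis.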
# HTT aggregate – qHTS Multiplex Assay to Identify Dual Action Probes in a Cell Model of Huntington: Aggregate Formation (GFP) | 1.1% of 220,000 active | PC12 HttQ103-GFP aggregates, Acumen cytometry, 40 h | Potency, µM (titrated, usually from 46.1 µM), for the others: at the highest dose activity change, negative = inhibition, actives largely listed as inhibitors | AID 1688, 2009; further: potency means the concentration at half of the fitted maximal effect; on the % scale 0 is the no-effect control and ±100 the full control effect; nearly all actives have a fitted effect of over 60% in size
#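 Compounds (qHTS titration) were added to PC12 cells expressing an ecdysone-driven HTT exon 1 Q103–GFP fusion after induction with 100 nM tebufenozide. Aggregate formation was measured as GFP objects in cell lysates.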
# CBFb RUNX1 block – qHTS Assay for Compounds Blocking the Interaction Between CBF-beta and RUNX1 for the Treatment of Acute Myeloid Leukemia; Runt-related transcription factor 1 (Homo sapiens) + Core-binding factor subunit beta …; AlphaScreen CBFb-His/RUNX1-biotin binding, biochemical; Potency, µM (titrated, usually from 59.8 µM), for inactives: at the top dose activity, negative = inhibition, usual class: inhibitors; 230,000 tested, under 10 active; AID 1477, 2009; further: % of control where 0% means no effect
# Target sequence (Q01196 whole entry, looked up): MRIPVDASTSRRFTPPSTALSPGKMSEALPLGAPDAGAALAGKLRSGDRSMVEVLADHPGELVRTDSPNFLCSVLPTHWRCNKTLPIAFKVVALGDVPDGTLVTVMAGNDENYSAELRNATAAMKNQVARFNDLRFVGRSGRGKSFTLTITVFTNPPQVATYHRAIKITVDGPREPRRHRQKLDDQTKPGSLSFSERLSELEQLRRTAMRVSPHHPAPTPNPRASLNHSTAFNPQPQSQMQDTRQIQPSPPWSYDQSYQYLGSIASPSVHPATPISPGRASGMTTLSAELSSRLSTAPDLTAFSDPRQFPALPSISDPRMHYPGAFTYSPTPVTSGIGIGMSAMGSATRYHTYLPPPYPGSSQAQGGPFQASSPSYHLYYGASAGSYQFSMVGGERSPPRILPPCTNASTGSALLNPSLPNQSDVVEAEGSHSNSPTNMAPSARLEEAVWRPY
# Target sequence (Q13951 whole entry, looked up): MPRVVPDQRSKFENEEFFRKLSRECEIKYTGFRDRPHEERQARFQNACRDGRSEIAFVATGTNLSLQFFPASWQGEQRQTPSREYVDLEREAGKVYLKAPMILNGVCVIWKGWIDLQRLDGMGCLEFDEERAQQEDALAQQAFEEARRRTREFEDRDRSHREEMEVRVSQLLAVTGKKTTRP
#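 AlphaScreen proximity signal reports loss of binding between His-tagged CBF-beta and biotin-labelled RUNX1, each at 30 nM. Proteins are pre-associated for 20 minutes, compounds added for 15 minutes, then beads for 90 minutes, all at ambient temperature.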
# HPGD block – qHTS Assay for Inhibitors of HPGD (15-Hydroxyprostaglandin Dehydrogenase). purified HPGD, NADH fluorescence kinetic, PGE2 substrate. Potency, µM, for inactives: top-dose activity change, negative = inhibition, most hits filed as inhibitors. 4.3% of 150,000 active; active means well fitted inhibition curve with a large enough effect, not every such curve was filed as active; inconclusive means small, poorly fitted or top-dose-only effect, or another doubt; inactive means no such curve, though single readings can be large or run the other way; further: potency means the concentration at half of the fitted maximal effect; on the % scale 0 is the no-effect control and ±100 the full control effect
#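 NADH formation kinetics: reaction with 30 uM PGE2 and 1 mM NAD+ (final), 20 nM enzyme, Tris-HCl pH 8 with Tween 20, after 15 min compound preincubation at room temperature. Fluorescence change, last versus first of five reads.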
# ALDH1A1 inh – qHTS Assay for Inhibitors of Aldehyde Dehydrogenase 1 (ALDH1A1). Purified ALDH1A1, NADH fluorescence, propionaldehyde substrate. Aldehyde dehydrogenase 1A1 (Homo sapiens), P00352. 7.3% of 220,000 active. Potency, µM (top dose mostly 75.3 µM), without a hit: top-dose activity, negative = inhibition, usual class: inhibitors; active means well fitted inhibition curve with a large enough effect, not every such curve was filed as active; inconclusive means small, poorly fitted or top-dose-only effect, or another doubt; inactive means no such curve, though single readings can be large or run the other way;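 further: potency means the concentration at half of the fitted maximal effect; plate controls were no enzyme wells and a reference inhibitor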
# HTT cytoprotect – qHTS Multiplex Assay to Identify Dual Action Probes in a Cell Model of Huntington: Cytoprotection (ATP); PC12 HTT-Q103 induced, cytoprotection, ATP luminescence, 40 h; Potency, µM (series often up to 56.4 µM), for the others: cytoprotection (ATP increase), hits mostly activators; 0.14% of 230,000 active; AID 1471, 2008; further: potency means the concentration at half of the fitted maximal effect; % of control where 0% means no effect; nearly all actives have a fitted effect of over 45% in size
#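 Readout: ATPlite luminescence (ATP level). Model: stable PC12, inducible Htt exon1 Q103-GFP. Inducer: tebufenozide, 100 nM final. Compounds: dose series. No G418 in medium.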
# * marks the source's active call; other numbers are inactive results; ? = inconclusive; / = no result given; [ ] = dose if it differs, or a comment. Unless noted, the call rests on the fitted dose curve; in most records, active means well fitted curve in the direction sought with a large enough effect; inconclusive means small, poorly fitted or top-dose-only effect, or another doubt; inactive means no such curve, though single readings can be large; an effect the other way counts as inactive or inconclusive.
SMILES,PNC assembly inh,HTT aggregate,CBFb RUNX1 block,HPGD block,ALDH1A1 inh,HTT cytoprotect
Clc1ccc(-c2nnc3sc(Cc4cccs4)nn23)cc1,-9.1,-18.0%,-8.5%,-10.7%,22.4µM*,-30.5%
O=C(O)C1C2C=CC(O2)C1C(=O)Nc1ccc2c(c1)OCCO2 (stereo not drawn),-11.1,-5.9%,-2.6%,-6.1%,11.2µM*,15.0%[10 µM]
CCOc1ncccc1C(=O)Nc1ccc(Cl)c(S(=O)(=O)N2CCCC2)c1,/,-23.7%,0.6%,/,4.47µM*,-11.1%
CCOC(=O)N1CCN(C2CC(=O)N(c3ccc(Cl)c(Cl)c3)C2=O)CC1 (stereo not drawn),-100.0*,-3.3%,-3.4%,?,14.1µM*,-21.8%[10 µM]
N/N=C1/c2ccccc2N[C@H]1OC(=O)Nc1ccccc1,/,/,/,-4.5%,-10.5%[13.5 µM],-3.8%[10 µM]
CCNc1ncc2nc(-c3ccc(Cl)cc3)c(=O)n(Cc3ccc(F)cc3)c2n1,/,/,/,/,?,4.9%
CCOC(=O)CSc1nc(-c2ccccc2)nc2c1oc1ccccc12,7.0,-11.0%,1.1%,-8.3%,-1.0%,?
CCOc1ccc(C(=O)CN2CCN(S(=O)(=O)c3ccc(Br)cc3)CC2)cc1,6.7,-10.1%,1.6%,-5.3%,22.4µM*,3.6%
CCOC(=O)c1cc2c(nc1N)CCCC2,/,-11.0%[9.22 µM],10.3%,/,/,-7.9%[10 µM]
Cc1ccc(C(CC(=O)c2ccc(Cl)cc2)C(=O)O)cc1 (stereo not drawn),/,-11.2%,14.9%,/,3.7%,-4.0%
CN1CCN(c2ncnc3ccc(-c4ccccc4C(F)(F)F)cc23)CC1,/,/,/,/,?,-292.0%
COc1ccccc1C(=O)OCCN1CCOCC1,?,20.4%[9.22 µM],1.9%,-4.0%,17.2%,9.9%
Cc1ccc(NC(=O)CCNC(=O)c2ccccc2Cl)cc1S(=O)(=O)N(C)C,?,-9.8%,4.0%,-0.1%,3.1%,13.3%[10 µM]
CCCn1c(-c2ccc(F)cc2)nc2c(NC3CC4CCC(C3)N4C)nc(C)nc21 (stereo not drawn),/,/,22.2%,?,?,-38.7%
COc1ccc(C(=O)NC(=S)NNC(=O)c2cnccn2)cc1,29.6,29.3%,2.2%,?,17.8µM*,?
CCc1ccc(-c2cn3nc(C)c(C)nc3n2)cc1,?,-7.7%,9.3%,-2.6%,2.82µM*,-3.3%
C#CCOCCOCCOCCNc1nc(N2CCN(C(=O)[C@H](CCC(=O)O)n3cc(C(N)Cc4ccc(O)cc4)nn3)CC2)nc(N2CCN(C(=O)[C@H](CCCCN)n3cc(C(N)[C@H](C)CC)nn3)CC2)n1 (stereo partly drawn),/,-16.2%[9.22 µM],-7.5%,/,/,-22.6%[10 µM]
COc1ccccc1N(C)S(=O)(=O)c1ccc(C(=O)OCC(=O)Nc2ccccc2F)cc1,/,15.4%,9.8%,/,2.3%,-36.4%
O=C(N/N=C/c1ccc2c(c1)OCO2)c1cc(-c2ccccc2Cl)nc2ccccc12,-18.4,-11.8%,-12.6%,?,?,12.4%[10 µM]
COc1ccc(-c2[nH]ncc2CN2CCC(c3ccncc3)CC2)cc1F,/,1.6%[9.22 µM],2.8%,/,/,23.6%[10 µM]
O=C(NC(=S)NNS(=O)(=O)c1ccccc1)c1ccccc1[N+](=O)[O-],13.3,17.2%,4.8%,20µM*,27.9%,-34.5%[10 µM]
N#Cc1cccc(NC(=O)N2CC[C@@]3(CCCN(S(=O)(=O)c4ccccc4)C3)C2)c1,/,/,/,-6.4%,-1.2%,-29.4%
CCN(CC)CCCC(C)n1c(-c2ccccc2)nc2c(NCc3ccccc3)nc(C)nc21 (stereo not drawn),/,/,10.8%,?,?,-34.4%
CCOc1ccc2nc(SC3CC(=O)N(c4ccccc4)C3=O)sc2c1 (stereo not drawn),8.9,?,-3.2%,-21.7%,14.1µM*,-103.2%
CO[C@H]1COC(=O)C/C=C\[C@H](C)[C@@H](NS(=O)(=O)c2ccc(C)cc2)COC(=O)CCC[C@@H]1C,/,/,10.7%[13.1 µM],/,?,-9.2%[10 µM]
SMILES,PNC assembly inh,HTT aggregate,CBFb RUNX1 block,HPGD block,ALDH1A1 inh,HTT cytoprotect
O=C(Nc1cccnc1)c1ccc(COc2ccccc2Cl)o1,-1.7,11.1%,-1.6%,14.1µM*,-2.6%,-1.9%
COc1ccc(-c2csc(-c3[nH]cnc3N)n2)cc1,/,-20.3%,-3.7%,/,7.08µM*,-21.3%
O=C1C(NS(=O)(=O)c2cccs2)=C(N2CCN(c3cccc(Cl)c3)CC2)C(=O)c2ccccc21,-12.0,-14.8%,?,-14.1%,3.16µM*,-20.2%
Cc1ccc(S(=O)(=O)Oc2cccc(/C=N/n3cnnc3)c2)cc1,17.6,-4.6%,9.8%,?,0.891µM*,17.1%[0.074 µM]
O=C(Nc1ccccc1C(=O)NC(Cc1ccccc1)C(=O)NC1CCCCC1)c1ccccc1 (stereo not drawn),68.3,22.8%,0.1%,-23.7%,2.0%,8.8%[10 µM]
COc1ccc(NC(=S)N2CCC(C(=O)N3CCCCCC3)CC2)cc1,-13.4,-2.0%,4.2%,-17.6%,14.1µM*,-17.6%
Cc1nnsc1C(=O)NNc1ccc(C(C)(C)C)cc1,/,-2.2%[9.22 µM],-4.5%,/,31.6µM*,3.1%[10 µM]
Cc1ccc(NS(=O)(=O)c2cc(NC(=O)c3ccc4c(c3)NC(=O)CS4)ccc2C)c(C)c1,/,?,-11.3%,/,14.1µM*,-21.8%
COC(=O)COc1ccc(S(=O)(=O)Nc2ccc(C(N)=O)cc2)cc1Cl,-92.2*,-7.6%,9.5%,-3.0%,-3.0%,-4.2%
C=CCn1c(CNC(=O)c2ccco2)nnc1SCC(=O)N1c2ccccc2Sc2ccccc21,-19.6,-24.5%,-12.2%,-10.2%,0.562µM*,-5.8%[10 µM]
Cc1cc(C)c(S(=O)(=O)Nc2ccc3c(c2)CCC3)c(C)c1,-89.1*,-18.9%,-0.3%,-21.3%,-3.7%,7.8%[10 µM]
FC(F)Sc1ccc(NC(=S)NC(c2ccccc2)c2ccccc2)cc1,/,12.6µM*,14.3%,/,?,-131.8%
O=C(N/N=C/c1ccsc1)c1cc(-c2cccs2)nc2ccccc12,?,?,-1.5%,?,114.1%,-6.3%[10 µM]
CC(C)OCCCNC(=O)C1CCC(CNS(=O)(=O)c2ccc(Cl)cc2)CC1 (stereo not drawn),28.8,0.8%,1.9%,-10.3%,?,/
Cc1ccc(NC(=O)c2ccc(Br)o2)cc1S(=O)(=O)N(C)C,/,16.1%,0.2%,/,14.1µM*,-71.3%
